Hits are enriched below; roughly 4% of the tested compounds scored in any of these assays.
FBA Mtb inh = inhibits M. tuberculosis FBA enzyme; 360,000 compounds, 2.3% hits; purified M. tuberculosis FBA, fluorescence read-out; P9WQA3; inhibition, % at 1 µM
GDH-TPI counter-1 = GDH-TPI coupled enzyme inhibition counter-screen; GDH-TPI coupled enzyme counterscreen, NADH absorbance; inhibition, % at 4.8 µM; 360,000 compounds, 1.2% hits; AID 588335; in the data active = inhibition above about 30%
Mtb bLac sens = beta-lactam sensitization of Mtb H37Rv | M. tuberculosis H37Rv growth with meropenem, percent inhibition | inhibition, % at 25 µM | 330,000 compounds, 0.27% hits | AID 434955; call rule not given here;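 also: growth measured after seven days incubation then overnight dye step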
RecA intein inh = blocks M. tuberculosis RecA intein splicing. P9WHJ3. AID 2221. cell-free RecA intein splicing, fluorescence. inhibition, % (no concentration beside the values). 290,000 compounds, 0.75% hits; in the data active = inhibition above about 30%
Target sequence (P9WHJ3 whole entry, looked up): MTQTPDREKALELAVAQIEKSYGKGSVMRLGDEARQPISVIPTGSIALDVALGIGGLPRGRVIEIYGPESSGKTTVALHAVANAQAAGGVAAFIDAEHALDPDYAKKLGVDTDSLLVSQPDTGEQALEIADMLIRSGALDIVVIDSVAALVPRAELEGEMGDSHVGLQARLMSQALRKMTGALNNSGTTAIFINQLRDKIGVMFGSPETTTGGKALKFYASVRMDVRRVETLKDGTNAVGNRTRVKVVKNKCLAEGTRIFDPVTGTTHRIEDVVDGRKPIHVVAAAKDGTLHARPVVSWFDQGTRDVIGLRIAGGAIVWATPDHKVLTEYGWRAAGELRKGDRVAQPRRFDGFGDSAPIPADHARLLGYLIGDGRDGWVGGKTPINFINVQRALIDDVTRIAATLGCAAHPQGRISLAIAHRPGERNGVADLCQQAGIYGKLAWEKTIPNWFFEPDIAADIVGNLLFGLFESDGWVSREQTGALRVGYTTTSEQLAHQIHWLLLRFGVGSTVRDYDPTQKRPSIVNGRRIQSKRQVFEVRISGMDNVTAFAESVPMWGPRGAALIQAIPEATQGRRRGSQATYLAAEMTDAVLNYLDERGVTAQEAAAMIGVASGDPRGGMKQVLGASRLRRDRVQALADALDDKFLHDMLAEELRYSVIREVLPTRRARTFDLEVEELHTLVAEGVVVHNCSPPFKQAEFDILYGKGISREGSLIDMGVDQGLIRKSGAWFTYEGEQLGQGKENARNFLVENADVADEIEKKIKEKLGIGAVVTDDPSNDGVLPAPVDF
Mtb UGM inh = inhibitors of M. tuberculosis UDP-galactopyranose mutase; P9WIQ1; purified UGM, fluorescence polarization probe displacement; inhibition, % at 10 µM; 320,000 compounds, 0.06% hits; in the data active = inhibition above about 10%, passing the limit was not always enough
Rv3671c inh = inhibitors of M. tuberculosis serine protease Rv3671c. AID 2606. inhibition, % at 5.96 µM. P9WHR9. 320,000 compounds, 0.048% hits; in the data active = inhibition above about 38%;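 also: extracellular domain of Rv3671c used as enzyme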
Mtb FBA inh conf = Mtb FBA inhibition, confirmed | inhibition, % at 1 µM | AID 651616 | shares compounds with FBA Mtb inh | purified M. tuberculosis FBA, fluorescence read-out | 5,600 compounds, 78% hits
GDH-TPI counter-2 = GDH-TPI inhibition counter-screen for FBA inhibitors. inhibition, % at 1 µM. 5,600 compounds, 81% hits. GDH-TPI coupled enzyme counterscreen, fluorescence. shares compounds with FBA Mtb inh; in the data active = inhibition above about 10%
GDH-TPI dose = GDH-TPI dose response counter-screen for Mtb FBA. shares compounds with FBA Mtb inh. GDH-TPI coupled enzyme assay, fluorescence, artifact counterscreen. IC50, µM. 170 compounds, 79% hits. AID 652145; call rule not given here
Hits are given with their value; – = inactive; · = no result shown; + = active, no number. Rule as the data show it, unless noted: active = inhibition above about 27%; inactive = the rest.

SMILES | FBA Mtb inh | GDH-TPI counter-1 | Mtb bLac sens | RecA intein inh | Mtb UGM inh | Rv3671c inh | Mtb FBA inh conf | GDH-TPI counter-2 | others
COCCNC(=O)C1(C)Cc2c(-c3ccc4c(c3)OCO4)ccnc2O1 (configuration not stated) | 95.6 | – | · | · | · | · | 71.3 | 51.2
CCc1nc2c(OCc3ccc(C#N)cc3)cccn2c1N(C)C(=O)c1cccs1 | – | – | · | · | · | · | · | ·
CCn1c(=O)c2cc(C(=O)NCCCOC)sc2c2ccccc21 | 54 | – | – | – | – | – | + | 186
C(=N\n1cnnc1)/c1nc2ccccc2[nH]1 | 74 | – | – | – | – | – | 60 | 49
Cn1c(/C=N/n2cnnc2)nc2ccccc21 | 45 | 37 | – | – | – | – | – | –
O=C(NNc1nc2cc3c(cc2s1)OCCO3)c1ccc(F)cc1 | – | – | – | – | – | – | · | ·
COc1ccc2c(OC)c3ccoc3nc2c1OC | 96 | – | – | – | – | – | 192 | 166
CCC1C2CN(C(C)=O)CC=C2C(C#N)=C(N)C1(C#N)C#N (configuration not stated) | – | – | – | – | – | – | · | ·
O=C(CN1C(=O)c2cccc3cccc1c23)NCC1CCCO1 (configuration not stated) | – | – | – | – | – | – | · | ·
COc1cccc(-c2cc3nc(-c4ccccc4)cc(N4CCC5(CC4)OCCO5)n3n2)c1 | 65 | – | – | – | – | – | – | –
COc1cccc(C2Nc3ccc4ccccc4c3C3=C2C(=O)CC(C)(C)C3)c1OCC(=O)O (configuration not stated) | 65 | – | – | – | – | – | 132 | 114
N#Cc1nc(-c2ccccc2)oc1NCCN1CCCCC1 | 81 | – | – | – | – | – | 67 | 68
COc1cc(OC)c(OC)cc1/C=N/NC(=S)NCCN1CCOCC1 | – | – | – | – | – | – | · | ·
Cc1nc(C)c(C(=O)OCC(=O)Nc2cccc(C)c2C)s1 | – | – | – | · | – | – | · | ·
COc1ccc(N2C(=O)CSC2c2cccc(F)c2)cc1 (configuration not stated) | 39 | – | – | – | – | – | 181 | 154
CCOc1ccc(Cl)cc1-c1cc(C(=O)NCCc2ccncc2)[nH]n1 | – | – | · | · | · | · | · | ·
COc1ccc(C2CC(=O)Oc3c2c(=O)n(C)c2ccccc32)c(OC)c1OC (configuration not stated) | 37 | – | – | – | – | – | – | –
CC(=O)N1CCC2(CC1)C(C#N)=C(N)Oc1n[nH]c(C(F)(F)F)c12 | – | – | – | – | – | – | · | ·
c1ccc(-c2cn3ccccc3n2)cc1 | 35 | – | · | · | · | · | – | –
COc1cccc(/C=C/c2nc(S(=O)(=O)c3ccccc3)c(N(C)C)o2)c1 | 47.0 | – | – | – | – | – | 57.6 | 43.6
O=C(N/N=C/C=C/c1ccccc1)NC1CCCCC1 | 68 | – | – | – | – | – | 167 | 145
Cc1cc(C)c2c(=O)n3c(nc2c1)C(Cc1ccccc1)NC(=O)c1cc2ccccc2cc1-3 (configuration not stated) | – | – | · | · | · | · | · | ·
COc1ccc2nc3c(cc2c1)c(NC(=O)CC(C)C)nn3CC(C)C | – | – | – | – | – | – | · | ·
CCOC(=O)c1c(NC(=O)C2C3C=CC(C3)C2C(=O)O)sc2c1CCC(CC)C2 (configuration not stated) | 33.8 | – | – | – | – | – | – | –
CCCCCCC(C)OC(=O)c1ccccc1C(=O)O (configuration not stated) | – | – | – | – | – | – | · | ·
SMILES | FBA Mtb inh | GDH-TPI counter-1 | Mtb bLac sens | RecA intein inh | Mtb UGM inh | Rv3671c inh | Mtb FBA inh conf | GDH-TPI counter-2 | others
Cc1ccc(C2Nc3ccccc3C(=O)N2CCCN2CCOCC2)cc1 (configuration not stated) | 59 | – | – | – | – | – | 102 | 108
C=CCOc1ccc(/C=C/C(=O)OCC(=O)N2CCC(c3ccccc3)=N2)cc1 | – | – | – | · | – | – | · | ·
COC(=O)[C@@H](Cc1ccccc1)NC(=O)[C@H]1CCC(=O)N1C(=O)OCc1ccccc1 | – | – | – | – | – | – | · | ·
Cc1cccc2c1-c1sc(C(=O)Nc3cccc([N+](=O)[O-])c3C)cc1CO2 | – | – | – | – | – | – | · | ·
COc1ccc(OC)c(NC(=O)CSc2nc3nc(C)cc(C)n3n2)c1 | – | – | – | · | – | – | · | ·
COc1ccc(-c2nc(C(N)=O)c3[nH]c(=O)n(-c4cccc(C)c4)c3n2)c(OC)c1 | – | – | – | – | – | – | · | ·
CN(C)CCCNC(=O)N1c2ccccc2Sc2ccccc21 | 59 | – | – | · | – | – | + | +
O=C(CCN1C(=O)C2CC=CCC2C1=O)Nc1ccc(S(=O)(=O)N2CCCCC2)cc1 (configuration not stated) | – | – | · | · | · | · | · | ·
COc1cc(C(=O)NNC(=O)c2cccn2C)cc(OC)c1OC | – | – | – | – | – | – | · | ·
CCCCn1nc2cc(C(=O)N(CC)c3ccc(OC)cc3)ccc2c1OCC | 28 | – | – | – | – | – | 112 | 87
O=C(c1ccco1)c1cn(Cc2ccccc2)c2ccccc12 | – | – | – | – | – | – | · | ·
Cc1ccc(Cc2c(-c3ccco3)nc3ccc(Br)cn23)cc1 | – | · | · | · | · | · | · | ·
O=C(Oc1ccc2ccc(=O)oc2c1)c1ccccc1 | 62.7 | – | – | – | – | – | 50.4 | 41.1
O=C(c1cccn2c(=O)c3cc(Cl)ccc3nc12)N1CCC2(CC1)OCCO2 | 34 | – | · | – | – | – | 46 | 39
Cc1c(Br)c(=O)oc2c(Br)c(O)ccc12 | 36 | – | – | – | – | – | 43 | 28
CNC(=O)c1cc2c(s1)CCCCCC2 | – | – | – | – | – | – | · | ·
C=CCc1cccc(C=Nc2cccn3cc(-c4ccccc4)nc23)c1O | 39 | – | – | – | – | – | + | 176
CSc1ccc(C2NC(=O)c3ccccc3N2)cc1 (configuration not stated) | 48 | – | – | – | – | – | – | 16
O=S(=O)(c1ccc(Br)cc1F)N1CCC(O)CC1 | – | – | · | · | · | · | · | ·
Cc1ccc(F)c(S(=O)(=O)NC(=O)C2(C)CCN2C(=O)Cc2ccccc2)c1 (configuration not stated) | – | – | · | · | · | · | · | ·
CCCCc1cc(=O)oc2cc(OCC(=O)Nc3ccccn3)ccc12 | 46 | – | – | – | – | – | 68 | 58
O=c1oc(-c2cccnc2)nc2ccccc12 | – | – | – | – | – | – | · | ·
O=C(NCCc1ccccn1)c1nc(Cn2ccc([N+](=O)[O-])n2)no1 | – | – | – | · | – | – | · | ·
CCOC(=O)c1cc(-c2ccc(C)cc2)nc2nc(SC)[nH]c(=O)c12 | 39.9 | – | – | – | – | – | 150.6 | 158.8
CN(C)CCN1CCN(C2CN(C3CCCC3)S(=O)(=O)C2)CC1 (configuration not stated) | – | · | · | · | · | · | · | ·
COc1ccc(OC)c(S(=O)(=O)NCCS(=O)(=O)N2CCN(c3ccccc3)CC2)c1 | – | – | – | – | – | – | · | ·
COc1ccc(CNC(=O)C2(C)Cc3c(-c4ccccc4)ccnc3O2)cc1OC (configuration not stated) | – | – | · | · | · | · | · | ·
O=C(NC1CCCCC1)C(c1ccccc1)N(Cc1cccnc1)C(=O)c1csnn1 (configuration not stated) | – | – | – | · | – | – | · | ·

Bioassay records deposited in PubChem by several laboratories.
